Experimental findings from PMC7862700, “An all-to-all approach to the identification of sequence-specific readers for epigenetic DNA modifications on cytosine” are described below.

Common to all, as to experiment: DAPPL (digital affinity profiling via proximity ligation, sequencing); 10 mM Tris-HCl pH 7.5, 50 mM NaCl, 1 mM DTT, 4% glycerol, room temperature, 30 min; GST-TFs on glutathione beads, 16-mer random dsDNA library, 0.1% formaldehyde crosslink after washing; high values mean tight binding
In assay [1] the target is T1, FEV (Homo sapiens, UniProt Q99581 1-238).
T1 sequence: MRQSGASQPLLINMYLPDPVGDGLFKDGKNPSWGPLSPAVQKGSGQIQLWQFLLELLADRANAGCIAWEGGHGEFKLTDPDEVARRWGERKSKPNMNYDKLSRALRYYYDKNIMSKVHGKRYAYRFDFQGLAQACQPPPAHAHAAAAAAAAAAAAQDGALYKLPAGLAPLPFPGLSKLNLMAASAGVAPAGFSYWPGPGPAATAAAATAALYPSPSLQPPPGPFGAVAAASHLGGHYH
The note with it: protein: recombinant; tags: N-terminal GST; dsDNA, one strand shown. In short, it runs like this: (§1)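 Beads coated with glutathione captured GST-fused human transcription factors that had been expressed in yeast, and the factors were then given DNA barcodes and pooled with a tag-only sample. The pools were incubated with 200 nmole of a random double-stranded 16-mer DNA library in Tris/NaCl/DTT/glycerol buffer for 30 min at room temperature, washed, crosslinked with 0.1% formaldehyde and proximity-ligated with BsaI/T4 ligase at 37 °C for 1 h. PCR amplification and Illumina NextSeq500 sequencing came last. Binding signal is each hexamer's read frequency for a factor divided by its frequency for the tag-only sample.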

In assay [2] the target is ETV5 (Homo sapiens, UniProt P41161 1-510). The note with it: protein: recombinant; tags: N-terminal GST; dsDNA, one strand shown. In a few lines:
as §1

The target of assay [3] is HSF1 (Homo sapiens, UniProt Q00613 1-529). The note with it: protein: recombinant; tags: N-terminal GST; chain copies: 3; dsDNA, one strand shown. In short, it runs like this:
as §1

Assay [4] concerns the target T2, SPIC (Homo sapiens, UniProt Q8N5J4 1-248).
T2 sequence: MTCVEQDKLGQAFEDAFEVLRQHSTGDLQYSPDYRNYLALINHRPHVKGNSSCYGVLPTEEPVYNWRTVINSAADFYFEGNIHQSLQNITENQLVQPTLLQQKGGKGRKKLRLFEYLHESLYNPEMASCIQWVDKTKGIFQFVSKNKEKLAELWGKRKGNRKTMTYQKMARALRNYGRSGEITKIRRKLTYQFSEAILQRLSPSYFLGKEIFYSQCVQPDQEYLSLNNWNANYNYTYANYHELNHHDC
The note with it: protein: recombinant; tags: N-terminal GST; dsDNA, one strand shown. In a few lines: as §1

Assay [5] concerns the target ELF4 (Homo sapiens, UniProt Q99607 1-663). The note with it: protein: recombinant; tags: N-terminal GST; dsDNA, one strand shown. In a few lines:
as §1

In assay [6] the target is T3, ELK4 (Homo sapiens, UniProt P28324-2 1-405).
T3 sequence: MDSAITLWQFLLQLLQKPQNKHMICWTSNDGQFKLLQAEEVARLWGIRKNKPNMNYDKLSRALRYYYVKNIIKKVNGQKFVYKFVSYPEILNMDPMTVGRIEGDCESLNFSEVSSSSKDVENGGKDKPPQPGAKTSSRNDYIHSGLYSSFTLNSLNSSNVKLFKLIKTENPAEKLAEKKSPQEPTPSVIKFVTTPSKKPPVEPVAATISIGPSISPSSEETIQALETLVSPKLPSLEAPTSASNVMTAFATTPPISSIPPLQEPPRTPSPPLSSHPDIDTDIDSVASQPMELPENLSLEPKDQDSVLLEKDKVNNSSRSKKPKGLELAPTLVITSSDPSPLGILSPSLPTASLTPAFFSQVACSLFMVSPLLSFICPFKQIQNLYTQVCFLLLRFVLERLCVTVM
The note with it: protein: recombinant; tags: N-terminal GST; dsDNA, one strand shown. In short, it runs like this: as §1

Assay [7] deals with T4, ETV2 (Homo sapiens, UniProt O00321 1-342).
T4 sequence: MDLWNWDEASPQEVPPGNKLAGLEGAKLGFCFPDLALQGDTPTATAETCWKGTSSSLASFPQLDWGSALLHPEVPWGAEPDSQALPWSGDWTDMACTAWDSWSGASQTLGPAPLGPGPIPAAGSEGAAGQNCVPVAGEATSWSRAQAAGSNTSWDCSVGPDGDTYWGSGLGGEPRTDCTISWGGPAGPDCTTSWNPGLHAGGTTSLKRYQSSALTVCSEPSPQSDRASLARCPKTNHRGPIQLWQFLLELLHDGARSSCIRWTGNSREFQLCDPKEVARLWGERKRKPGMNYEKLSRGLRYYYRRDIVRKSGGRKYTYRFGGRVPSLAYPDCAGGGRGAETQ
The note with it: protein: recombinant; tags: N-terminal GST; dsDNA, one strand shown. In a few lines:
as §1

Assay [8] has as its target T5, ELF3 (Homo sapiens, UniProt P78545 1-371).
T5 sequence: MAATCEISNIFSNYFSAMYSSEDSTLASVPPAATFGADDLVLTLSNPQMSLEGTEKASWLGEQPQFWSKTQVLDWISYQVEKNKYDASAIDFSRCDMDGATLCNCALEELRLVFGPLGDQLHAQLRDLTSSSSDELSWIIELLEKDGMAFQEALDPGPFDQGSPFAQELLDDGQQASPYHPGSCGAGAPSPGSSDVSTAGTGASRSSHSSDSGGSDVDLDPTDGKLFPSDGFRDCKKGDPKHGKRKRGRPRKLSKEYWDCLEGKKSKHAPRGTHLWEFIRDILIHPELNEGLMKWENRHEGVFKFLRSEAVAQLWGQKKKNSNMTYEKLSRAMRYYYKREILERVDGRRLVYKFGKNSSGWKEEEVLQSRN
The note with it: protein: recombinant; tags: N-terminal GST; dsDNA, one strand shown. In short, it runs like this: as §1

Assay [9] has as its target CRX (Homo sapiens, UniProt O43186 1-299). The note with it: protein: recombinant; tags: N-terminal GST; dsDNA, one strand shown. In short, it runs like this: as §1
For assay [10], the target named is ETV1 (Homo sapiens, UniProt P50549 1-477). The note with it: protein: recombinant; tags: N-terminal GST; dsDNA, one strand shown. In a few lines:
as §1

The target of assay [11] is T6, ERF (Homo sapiens, UniProt P50548 1-548).
T6 sequence: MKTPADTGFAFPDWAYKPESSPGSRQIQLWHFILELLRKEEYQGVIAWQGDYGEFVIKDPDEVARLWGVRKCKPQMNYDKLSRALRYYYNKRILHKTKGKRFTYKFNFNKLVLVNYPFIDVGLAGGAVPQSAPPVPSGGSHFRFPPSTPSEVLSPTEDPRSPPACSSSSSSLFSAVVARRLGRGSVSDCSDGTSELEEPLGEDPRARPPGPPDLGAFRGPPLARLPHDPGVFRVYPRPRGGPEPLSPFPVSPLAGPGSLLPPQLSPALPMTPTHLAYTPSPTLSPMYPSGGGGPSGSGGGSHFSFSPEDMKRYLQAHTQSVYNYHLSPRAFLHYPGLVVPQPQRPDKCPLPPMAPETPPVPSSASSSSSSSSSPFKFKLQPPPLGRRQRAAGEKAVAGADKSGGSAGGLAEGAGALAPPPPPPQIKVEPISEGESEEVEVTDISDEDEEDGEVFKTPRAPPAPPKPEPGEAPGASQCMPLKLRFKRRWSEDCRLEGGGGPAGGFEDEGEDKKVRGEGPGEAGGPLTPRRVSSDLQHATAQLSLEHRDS
The note with it: protein: recombinant; tags: N-terminal GST; dsDNA, one strand shown. In short, it runs like this: as §1

The target in assay [12] is T7, ETV3L (Homo sapiens, UniProt Q6ZN32 1-361).
T7 sequence: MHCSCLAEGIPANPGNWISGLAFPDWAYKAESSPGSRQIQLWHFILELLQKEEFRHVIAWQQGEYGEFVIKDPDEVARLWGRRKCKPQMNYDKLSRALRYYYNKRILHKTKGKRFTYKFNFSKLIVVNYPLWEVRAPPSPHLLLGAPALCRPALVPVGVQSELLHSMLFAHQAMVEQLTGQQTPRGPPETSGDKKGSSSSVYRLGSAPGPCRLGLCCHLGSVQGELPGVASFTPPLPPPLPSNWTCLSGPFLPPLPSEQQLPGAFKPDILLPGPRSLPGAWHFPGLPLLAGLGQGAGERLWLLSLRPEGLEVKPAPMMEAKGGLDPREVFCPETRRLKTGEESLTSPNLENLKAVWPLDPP
The note with it: protein: recombinant; tags: N-terminal GST; dsDNA, one strand shown. In a few lines: as §1

Assay [13] deals with T8, ETS2 (Homo sapiens, UniProt P15036 1-469).
T8 sequence: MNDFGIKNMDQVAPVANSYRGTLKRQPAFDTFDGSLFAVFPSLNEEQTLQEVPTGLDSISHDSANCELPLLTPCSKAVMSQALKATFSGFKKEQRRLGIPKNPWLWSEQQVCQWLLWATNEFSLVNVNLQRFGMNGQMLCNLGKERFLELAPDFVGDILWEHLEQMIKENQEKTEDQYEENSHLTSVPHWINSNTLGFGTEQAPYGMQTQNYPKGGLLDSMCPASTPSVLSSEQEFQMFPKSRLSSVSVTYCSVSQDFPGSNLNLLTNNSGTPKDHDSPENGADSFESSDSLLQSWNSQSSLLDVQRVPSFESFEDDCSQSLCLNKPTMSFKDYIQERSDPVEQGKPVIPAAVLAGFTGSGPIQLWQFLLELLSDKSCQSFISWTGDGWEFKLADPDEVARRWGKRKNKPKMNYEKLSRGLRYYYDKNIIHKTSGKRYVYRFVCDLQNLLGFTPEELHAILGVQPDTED
The note with it: protein: recombinant; tags: N-terminal GST; dsDNA, one strand shown. In short, it runs like this: as §1

Assay [14] addresses T9, SPDEF (Homo sapiens, UniProt O95238 1-335).
T9 sequence: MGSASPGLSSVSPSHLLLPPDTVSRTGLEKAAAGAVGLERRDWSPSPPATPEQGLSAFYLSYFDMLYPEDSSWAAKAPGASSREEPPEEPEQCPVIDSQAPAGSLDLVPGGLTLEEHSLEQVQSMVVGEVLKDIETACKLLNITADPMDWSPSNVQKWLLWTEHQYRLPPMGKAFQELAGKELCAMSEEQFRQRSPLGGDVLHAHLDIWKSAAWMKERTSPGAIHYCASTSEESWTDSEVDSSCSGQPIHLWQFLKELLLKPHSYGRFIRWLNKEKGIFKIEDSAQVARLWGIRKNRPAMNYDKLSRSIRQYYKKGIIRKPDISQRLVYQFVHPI
The note with it: protein: recombinant; tags: N-terminal GST; dsDNA, one strand shown. In a few lines:
as §1

Assay [15] has as its target T10, ETV7 (Homo sapiens, UniProt Q9Y603 1-341).
T10 sequence: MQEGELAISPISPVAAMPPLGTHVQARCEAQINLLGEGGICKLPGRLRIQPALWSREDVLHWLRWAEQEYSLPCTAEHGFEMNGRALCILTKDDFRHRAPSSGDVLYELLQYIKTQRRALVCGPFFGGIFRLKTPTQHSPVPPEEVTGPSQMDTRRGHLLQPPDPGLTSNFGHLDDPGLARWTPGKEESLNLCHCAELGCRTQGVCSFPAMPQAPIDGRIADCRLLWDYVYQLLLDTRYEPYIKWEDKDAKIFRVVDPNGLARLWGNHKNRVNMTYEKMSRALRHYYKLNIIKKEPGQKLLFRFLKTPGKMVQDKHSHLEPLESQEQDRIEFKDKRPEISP
The note with it: protein: recombinant; tags: N-terminal GST; dsDNA, one strand shown. In short, it runs like this:
as §1

Assay [16] has as its target T11, ELF5 (Homo sapiens, UniProt Q9UKW6-2 1-255).
T11 sequence: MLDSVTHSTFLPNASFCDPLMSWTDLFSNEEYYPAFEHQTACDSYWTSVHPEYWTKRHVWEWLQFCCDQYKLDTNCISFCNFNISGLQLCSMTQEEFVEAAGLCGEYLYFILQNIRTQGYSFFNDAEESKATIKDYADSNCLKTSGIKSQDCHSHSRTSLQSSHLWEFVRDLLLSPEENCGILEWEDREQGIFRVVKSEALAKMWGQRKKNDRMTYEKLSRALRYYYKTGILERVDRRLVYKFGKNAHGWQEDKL
The note with it: protein: recombinant; tags: N-terminal GST; dsDNA, one strand shown. In short, it runs like this: as §1

Assay [17] addresses T12, ETV3 (Homo sapiens, UniProt P41162-2 1-143).
T12 sequence: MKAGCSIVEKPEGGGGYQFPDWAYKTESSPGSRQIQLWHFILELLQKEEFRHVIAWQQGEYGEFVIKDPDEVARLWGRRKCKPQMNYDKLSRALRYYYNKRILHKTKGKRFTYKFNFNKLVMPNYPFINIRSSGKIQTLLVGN
The note with it: protein: recombinant; tags: N-terminal GST; dsDNA, one strand shown. In a few lines:
as §1

The target of assay [18] is ETV6 (Homo sapiens, UniProt P41212 1-452). The note with it: protein: recombinant; tags: N-terminal GST; dsDNA, one strand shown. In a few lines:
as §1

ETV5, sequence (P41161 whole entry): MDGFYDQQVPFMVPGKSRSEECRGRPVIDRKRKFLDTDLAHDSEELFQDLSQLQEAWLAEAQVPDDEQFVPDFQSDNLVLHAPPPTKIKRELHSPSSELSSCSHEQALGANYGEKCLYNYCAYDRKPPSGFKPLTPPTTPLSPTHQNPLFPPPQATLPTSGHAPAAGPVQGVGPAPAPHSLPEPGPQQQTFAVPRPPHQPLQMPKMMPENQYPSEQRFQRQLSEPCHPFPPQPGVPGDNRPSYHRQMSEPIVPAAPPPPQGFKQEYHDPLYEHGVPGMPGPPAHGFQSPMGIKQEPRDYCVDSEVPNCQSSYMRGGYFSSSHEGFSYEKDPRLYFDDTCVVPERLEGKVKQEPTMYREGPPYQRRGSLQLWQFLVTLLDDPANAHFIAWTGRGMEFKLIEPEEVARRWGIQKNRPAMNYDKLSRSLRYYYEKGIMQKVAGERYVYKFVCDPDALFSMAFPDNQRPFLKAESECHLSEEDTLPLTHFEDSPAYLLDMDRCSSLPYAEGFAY
ETV6, sequence (P41212 whole entry): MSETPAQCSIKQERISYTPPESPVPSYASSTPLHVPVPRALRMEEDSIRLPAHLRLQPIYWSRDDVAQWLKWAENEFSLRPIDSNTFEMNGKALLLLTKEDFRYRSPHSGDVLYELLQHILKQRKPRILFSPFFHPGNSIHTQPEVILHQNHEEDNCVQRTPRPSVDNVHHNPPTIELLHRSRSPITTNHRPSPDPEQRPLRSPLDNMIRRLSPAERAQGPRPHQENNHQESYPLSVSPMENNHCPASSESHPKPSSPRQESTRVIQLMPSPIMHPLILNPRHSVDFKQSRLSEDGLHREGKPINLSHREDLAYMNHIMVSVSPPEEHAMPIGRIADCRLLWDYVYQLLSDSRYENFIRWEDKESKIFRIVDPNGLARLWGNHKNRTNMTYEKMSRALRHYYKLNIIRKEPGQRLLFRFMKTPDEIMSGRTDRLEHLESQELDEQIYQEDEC
CRX, sequence (O43186 whole entry): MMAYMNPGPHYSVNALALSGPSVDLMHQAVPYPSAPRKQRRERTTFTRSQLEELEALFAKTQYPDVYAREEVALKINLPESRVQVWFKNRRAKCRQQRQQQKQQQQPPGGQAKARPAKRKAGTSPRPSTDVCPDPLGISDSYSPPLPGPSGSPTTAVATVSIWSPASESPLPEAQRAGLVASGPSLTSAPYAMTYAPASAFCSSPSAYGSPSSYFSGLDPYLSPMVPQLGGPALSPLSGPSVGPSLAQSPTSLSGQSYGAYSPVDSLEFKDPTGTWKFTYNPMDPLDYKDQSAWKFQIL
ELF4, sequence (Q99607 whole entry): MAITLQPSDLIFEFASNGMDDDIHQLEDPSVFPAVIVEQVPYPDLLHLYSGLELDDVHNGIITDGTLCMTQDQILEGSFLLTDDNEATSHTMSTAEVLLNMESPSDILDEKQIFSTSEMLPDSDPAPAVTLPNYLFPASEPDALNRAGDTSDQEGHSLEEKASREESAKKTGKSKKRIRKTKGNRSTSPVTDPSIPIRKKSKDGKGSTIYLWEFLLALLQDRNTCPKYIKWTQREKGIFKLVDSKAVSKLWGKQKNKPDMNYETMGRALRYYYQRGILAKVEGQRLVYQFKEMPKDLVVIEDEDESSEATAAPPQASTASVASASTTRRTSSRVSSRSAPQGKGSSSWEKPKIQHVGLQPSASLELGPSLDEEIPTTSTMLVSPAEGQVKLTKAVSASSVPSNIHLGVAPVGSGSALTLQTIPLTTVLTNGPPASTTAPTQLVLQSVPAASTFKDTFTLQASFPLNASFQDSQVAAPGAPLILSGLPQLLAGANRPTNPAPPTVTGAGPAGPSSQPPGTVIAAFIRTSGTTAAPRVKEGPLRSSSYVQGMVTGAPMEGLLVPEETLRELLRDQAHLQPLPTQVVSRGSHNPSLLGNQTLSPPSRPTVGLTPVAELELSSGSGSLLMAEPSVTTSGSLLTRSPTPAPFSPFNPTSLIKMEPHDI
HSF1, sequence (Q00613 whole entry): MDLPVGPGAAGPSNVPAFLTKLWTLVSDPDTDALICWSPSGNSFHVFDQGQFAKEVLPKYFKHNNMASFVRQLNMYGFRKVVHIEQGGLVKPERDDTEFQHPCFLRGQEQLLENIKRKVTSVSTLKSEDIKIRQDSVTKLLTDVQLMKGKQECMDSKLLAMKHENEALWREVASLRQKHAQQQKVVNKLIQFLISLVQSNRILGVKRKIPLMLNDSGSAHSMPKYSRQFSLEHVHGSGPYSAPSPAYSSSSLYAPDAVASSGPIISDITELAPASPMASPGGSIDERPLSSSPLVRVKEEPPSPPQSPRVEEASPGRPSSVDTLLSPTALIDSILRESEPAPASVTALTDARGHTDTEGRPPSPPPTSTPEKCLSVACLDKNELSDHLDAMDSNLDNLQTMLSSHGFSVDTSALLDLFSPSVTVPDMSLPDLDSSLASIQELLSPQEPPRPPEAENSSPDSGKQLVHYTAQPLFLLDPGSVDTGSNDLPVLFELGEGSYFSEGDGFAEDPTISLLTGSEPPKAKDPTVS
ETV1, sequence (P50549 whole entry): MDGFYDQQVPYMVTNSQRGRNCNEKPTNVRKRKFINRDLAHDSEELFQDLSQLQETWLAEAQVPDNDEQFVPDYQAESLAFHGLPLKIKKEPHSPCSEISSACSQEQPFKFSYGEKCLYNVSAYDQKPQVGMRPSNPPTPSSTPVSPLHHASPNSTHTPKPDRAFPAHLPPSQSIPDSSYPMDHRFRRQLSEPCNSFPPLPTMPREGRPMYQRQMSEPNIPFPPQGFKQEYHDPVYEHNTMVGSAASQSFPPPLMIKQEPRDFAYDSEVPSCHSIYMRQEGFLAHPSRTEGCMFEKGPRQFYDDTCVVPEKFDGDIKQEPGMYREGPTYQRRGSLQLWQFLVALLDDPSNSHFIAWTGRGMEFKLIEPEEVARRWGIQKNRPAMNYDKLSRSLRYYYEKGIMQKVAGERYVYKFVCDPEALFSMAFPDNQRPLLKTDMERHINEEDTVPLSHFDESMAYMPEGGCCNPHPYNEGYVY

TGTCTT: the binding signal in [1] was 1.27 fold enrichment (6-mer frequency, TF over GST control); in assay [2], 1.24 fold enrichment (6-mer frequency, TF over GST control); in [3], 1.13 fold enrichment (6-mer frequency, TF over GST control); in assay [4], 1.39 fold enrichment (6-mer frequency, TF over GST control); in assay [5], 1.19 fold enrichment (6-mer frequency, TF over GST control); in assay [6], 1.17 fold enrichment (6-mer frequency, TF over GST control). For the same sequence, the binding signal in [7] is 1.18 fold enrichment (6-mer frequency, TF over GST control); in assay [8] it was 1.25 fold enrichment (6-mer frequency, TF over GST control); in [9] it was 1.3 fold enrichment (6-mer frequency, TF over GST control); in assay [10], 1.24 fold enrichment (6-mer frequency, TF over GST control); in assay [11], 1.28 fold enrichment (6-mer frequency, TF over GST control); in [12] it was 1.32 fold enrichment (6-mer frequency, TF over GST control). The binding signal in [13] is 1.28 fold enrichment (6-mer frequency, TF over GST control); in [14] it was 1.28 fold enrichment (6-mer frequency, TF over GST control); in assay [15] it was 1.25 fold enrichment (6-mer frequency, TF over GST control); in [16] it was 1.39 fold enrichment (6-mer frequency, TF over GST control); in [17], 1.38 fold enrichment (6-mer frequency, TF over GST control); in [18] it was 1.16 fold enrichment (6-mer frequency, TF over GST control).
